This is an account of results in PubChem BioAssay.

Assay [1] can be described thus: Wnt pathway potentiators raising nuclear beta-catenin – imaging, WNT3A-conditioned medium, mouse C2C12, NPC library, primary screen (AID 1117326; in the data active means nuclear beta-catenin stimulation mostly above about 4.2%, no sharp cut-off; inactive means mostly below about 10%). To be noted: stronger effect = higher value.
The nature of assay [2]: stimulators of insulin release from INS-1E, primary screen, cell-based, 5 mM glucose, NPC library (AID 1117329;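 active means compound raises insulin release from rat beta cells at 5 mM glucose, no numeric limit stated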). As to conditions: rat INS-1E insulin secretion, at 10 µM, stronger effect = higher value.
A short description of assay [3]: growth inhibition of GSK3B-pretreated HCT116 cells – cell-based, CellTiter-Glo, 0.2 to 20 µM (AID 1117336;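 active means compounds lowering colon cancer cell viability after pretreatment blocking the GSK3B kinase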). To be noted: HCT116 viability after GSK3B inhibitor, at 20 µM, stronger effect = higher value. For orientation: In ATP-based viability assays light output follows the ATP content of the culture.
Assay [4] in a line: inhibition of endothelial tube formation, primary screen, imaging, VEGF stimulated, CD31 staining, tube area, NPC library (AID 1117340;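 active means compound that reduces growth-factor-driven endothelial tube area in a mixed cell culture, no cutoff stated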). As to conditions: VEGF-stimulated ADSC/ECFC co-culture, at 10 µM, stronger effect = higher value.
A short description of assay [5]: GLP1 release stimulators, primary, NCI-H716, NPC library (AID 1117341;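 active means compound raises GLP1 secretion from the human gut endocrine cells, with no numeric limit stated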). To be noted: NCI-H716 cells, at 10 µM, stronger effect = higher value.
Assay [6] can be described thus: HCT116 colon cancer cell growth inhibition, primary screen, CellTiter-Glo luminescence, NPC library (AID 1117342;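 active means compounds that lower survival of HCT116 colon cancer cells in the luminescence readout, no numeric limit stated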). To be noted: at 20 µM (top of the series).
Assay [7] is described as follows: reduced SW480 viability measured with CellTiter-Glo, NPC library, primary (AID 1117343;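 active means compounds that lower viability of the colon cancer cells in the luminescence readout, with no numeric limit stated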). To be noted: CellTiter-Glo luminescence; at 20 µM (top of the series) unless noted.
A short description of assay [8]: NPC library primary testing for decreased DLD-1 cell viability via CellTiter-Glo (AID 1117346;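 active means compounds that lower survival of DLD-1 colon cancer cells in the luminescence readout, no cutoff given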). To be noted: DLD-1 viability, CellTiter-Glo luminescence; at 20 µM (top of the series).
The nature of assay [9]: viability loss in pontine glioma line – cell-based, JHH-DIPG-1, MIPE4.0, CellTiter-Glo, qHTS, dose response (AID 1347062; cut-off not given, nearly all actives have AC50 up to about 27 µM). As to conditions: JHH-DIPG-1 viability, CellTiter-Glo ATP luminescence.
A short description of assay [10]: viability loss in pontine glioma line – cell-based, SU-DIPG-XXV, MIPE5.0, CellTiter-Glo, qHTS, dose response (AID 1347065; cut-off not given, nearly all actives have AC50 up to about 26 µM;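 further: cells exposed to compound for 48 hours before ATP readout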). To be noted: CellTiter-Glo ATP luminescence.
A short description of assay [11]: growth inhibition of DIPG cells – cell-based, MIPE4.0 library, CellTiter-Glo luminescence, qHTS (AID 1347066; cut-off not given, nearly all actives have AC50 up to about 30 µM;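 further: cells exposed to compound for 48 hours before readout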). As to conditions: SU-DIPG-VI viability, CellTiter-Glo ATP luminescence.
Assay [12] can be described thus: JHH-DIPG-1 glioma cell viability, MIPE5.0 library, CellTiter-Glo luminescence, qHTS (AID 1347067; cut-off not given, nearly all actives have AC50 up to about 26 µM;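 further: cells exposed to compound for 48 hours before readout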). To be noted: JHH-DIPG-1 glioma viability, CellTiter-Glo ATP luminescence.
Assay [13] can be described thus: growth inhibition of DIPG cells – cell-based, MIPE5.0 library, qHTS (AID 1347068; cut-off not given, nearly all actives have IC50 up to about 30 µM). To be noted: SU-DIPG-XXV viability.
A short description of assay [14]: MELAS cybrid and Rieske KO viability enhancers – cell-based, MELAS cybrids, Rieske KO mouse fibroblasts, CellTiter-Glo, primary screen (AID 1508586;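 active means mean z-score across replicates of 1.96 or higher in either the MELAS or the Rieske mutant cell line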;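 further: z relative to plate mean and SD of compound and empty wells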). As to conditions: low glucose.
Assay [15] in a line: viability loss in pontine glioma line – cell-based, SU-DIPG-IV, MIPE4.0, CellTiter-Glo, qHTS, dose response (AID 1347063; cut-off not given, nearly all actives have AC50 up to about 30 µM;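 further: compound exposure lasted 48 hours before the viability readout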). To be noted: CellTiter-Glo ATP luminescence.
Assay [16] in a line: P. berghei load reduction in hepatocytes – cell-based, HepG2, luciferase luminescence, HepG2 viability, primary screen (AID 624349; in the data active means parasite load remaining mostly below about 12%, no sharp cut-off; inactive means mostly above about 10%;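 further: 100% = mean of DMSO negative control wells on the same plate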). As to conditions: P. berghei liver stage in HepG2, luciferase luminescence, concentration not given here; parasite load remaining: stronger effect = lower value; viability: measured here: HepG2 viability without parasites.
Assay [17] is described as follows: viability loss with induced miR-34 in A549 – imaging, A549 dox-inducible miR-34, nuclei and caspase counts, primary screen (AID 1347080;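 active means compounds whose cell count with miR-34 switched on is under 0.7 times the count with it off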). As to conditions: A549 miR-34 inducible, Hoechst nuclei count, 48 h.
A short description of assay [18]: galactose survival enhancers in mitochondrial complex I cybrids – cell-based, galactose medium, ATP luminescence, primary screen (AID 1645843;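 active means z-score of at least 1.8 in each of two replicates, scored against plate mean and spread of sample wells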;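 further: positive z means more ATP and so rescue of galactose-driven cybrid death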). As to conditions: complex I mutant cybrid cells, 72 h, stronger effect = higher value.
The nature of assay [19]: drug combination growth inhibition, ovarian cancer – cell-based, oncology-focused library, rucaparib conditional, profiling panel (AID 1508598). To be noted: patient-derived ovarian cancer cells, CellTiter-Glo viability, 144 h, stronger effect = lower value.
The mark [20] stands for this setting: MELAS cybrid survival, CellTiter-Glo 48 h, stronger effect = higher value.
Setting [21] is: Rieske KO mouse fibroblast survival, CellTiter-Glo 72 h.

Records with an inconclusive call do not appear. The source made the active and inactive calls.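 How the source made its calls, unless noted: active means normalized viability below 100% at a tested concentration; inactive means the rest.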

For orientation: AC50 means the midpoint of the concentration-response curve, whichever way the signal moves. What is called viability is a read-out of living cells in per cent, often relative to untreated cells.

With `O=c1[nH]c(=O)n([C@H]2C[C@H](O)[C@@H](CO)O2)cc1C(F)(F)F`, the nuclear beta-catenin stimulation in [1] (at 10 µM) is 44.5% (active); in assay [1] (stimulation, at 2 µM) it was 39%. Further, in assay [2], the insulin secretion stimulation was 1.1% (inactive). Besides, the viability decrease in [3] is 84.6% (active). Further, the tube area decrease in [4] was 99.5% (active). For the same compound, in assay [5], the GLP1 secretion stimulation was -3.2% (inactive). Further, in assay [6], the inhibition of viability is 84% (active). In addition, the viability decrease (inhibition) is 98.1% (active) in [7] and 41.5% (active) in assay [8]. Also, the outcome in assay [9], in [10], in [11], in assay [12] and in assay [13] was inactive. Further, the z-score in [14] (setting [20]) was 0.972 (inactive); in assay [14] (setting [21]), 1.84.

With `O[C@@H](CNC[C@H](O)[C@H]1CCc2cc(F)ccc2O1)[C@@H]1CCc2cc(F)ccc2O1`, the nuclear beta-catenin stimulation is 8.6% (inactive) in assay [1] (at 10 µM) and -2.1% in assay [1] (stimulation, at 2 µM). Moreover, in assay [2], the insulin secretion stimulation is 2.75% (inactive). In addition, the viability decrease in assay [3] was 108% (active). Also, the tube area decrease in assay [4] was 60.9% (active). Further, the GLP1 secretion stimulation in [5] was 5.8% (inactive). Besides, the inhibition of viability in assay [6] is 112% (active). For the same compound, the values for the viability decrease (inhibition) in [7] and in assay [8] were 130% (active) and 101% (active), respectively. The concentration at half-maximal activity (AC50) in [15] is 20.9 µM (active).

As for `COC(=O)N[C@H](C(=O)N[C@@H](Cc1ccccc1)[C@@H](O)CN(Cc1ccc(-c2ccccn2)cc1)NC(=O)[C@@H](NC(=O)OC)C(C)(C)C)C(C)(C)C`, in [16], the parasite load remaining was 62.2% (inactive). Moreover, in [16], the viability worked out at 276%. Besides, the nuclear beta-catenin stimulation in assay [1] (at 10 µM) is 2.9% (inactive); in assay [1] (stimulation, at 2 µM) it was 0.8%. Also, in assay [2], the insulin secretion stimulation is 2.15% (inactive). Moreover, the viability decrease in assay [3] is -7% (inactive). Also, the tube area decrease in assay [4] is 82.7% (active). Further, the GLP1 secretion stimulation in assay [5] was -0.7% (inactive). Further, the inhibition of viability in assay [6] is 5.8% (inactive). Also, the viability decrease (inhibition) in assay [7] was -2% (inactive); in assay [8], -6.7% (inactive). The outcome in assay [9] and in [11] was inactive. The fold change in assay [17] (stronger effect = lower value, cell number ratio, induced over uninduced) was 0.809 (inactive); in assay [17] (measured here: relative caspase fold change +Dox/-Dox) it was 0.911. The cell count turned out to be 8470 in assay [17] (measured here: total cells with miR-34 induction, stronger effect = lower value) and 10500 in [17] (measured here: total cells without miR-34 induction). Also, the z-score is -0.0891 (inactive) in [14] (setting [20]), -1.39 in [14] (setting [21]) and 0.325 (inactive) in assay [18].

Regarding `COc1nc(N)nc2c1ncn2[C@@H]1O[C@H](CO)[C@@H](O)[C@@H]1O`, the nuclear beta-catenin stimulation in assay [1] (at 10 µM) was 2.7% (inactive); in assay [1] (stimulation, at 2 µM) it was 0.8%. For the same compound, the insulin secretion stimulation in assay [2] is -1.9% (inactive). Further, the viability decrease in assay [3] was -1.5% (inactive). In assay [4], the tube area decrease was 5.7% (inactive). Also, in [5], the GLP1 secretion stimulation is 0.9% (inactive). For the same compound, the inhibition of viability in [6] is -1.43% (inactive). Besides, the viability decrease (inhibition) in [7] is -15.5% (inactive); in [8], -11.9% (inactive). The compound was called inactive in [9], in assay [15] and in assay [11]. Moreover, the z-score is 0.551 (inactive) in assay [14] (setting [20]) and 0.487 in assay [14] (setting [21]). Moreover, the viability was 129% (inactive) in assay [19] (at 0.000305 µM, OCI-C5x cells, with rucaparib 10 µM, 100% = cells with rucaparib alone); 109% (inactive) in assay [19] (at 0.000305 µM, OCI-C5x cells, without rucaparib); 104% (inactive) in assay [19] (at 0.000305 µM, OCI-P5x cells, with rucaparib 20 µM, 100% = cells with rucaparib alone); 107% (inactive) in [19] (at 0.000305 µM, OCI-P5x cells, without rucaparib); 114% (inactive) in assay [19] (at 0.00122 µM, OCI-C5x cells, with rucaparib 10 µM, 100% = cells with rucaparib alone); 106% (inactive) in assay [19] (at 0.00122 µM, OCI-C5x cells, without rucaparib). Further, the viability was 101% (inactive) in [19] (at 0.00122 µM, OCI-P5x cells, with rucaparib 20 µM, 100% = cells with rucaparib alone); 105% (inactive) in [19] (at 0.00122 µM, OCI-P5x cells, without rucaparib); 108% (inactive) in assay [19] (at 0.00488 µM, OCI-C5x cells, with rucaparib 10 µM, 100% = cells with rucaparib alone); 98% (active) in assay [19] (at 0.00488 µM, OCI-C5x cells, without rucaparib); 101% (inactive) in [19] (at 0.00488 µM, OCI-P5x cells, with rucaparib 20 µM, 100% = cells with rucaparib alone); 97.2% (active) in assay [19] (at 0.00488 µM, OCI-P5x cells, without rucaparib). Further, the viability in [19] (at 0.0195 µM, OCI-C5x cells, with rucaparib 10 µM, 100% = cells with rucaparib alone) is 112% (inactive); in assay [19] (at 0.0195 µM, OCI-C5x cells, without rucaparib), 96.1% (active); in [19] (at 0.0195 µM, OCI-P5x cells, with rucaparib 20 µM, 100% = cells with rucaparib alone), 94% (active); in [19] (at 0.0195 µM, OCI-P5x cells, without rucaparib) it was 102% (inactive); in assay [19] (at 0.0781 µM, OCI-C5x cells, with rucaparib 10 µM, 100% = cells with rucaparib alone) it was 113% (inactive); in assay [19] (at 0.0781 µM, OCI-C5x cells, without rucaparib), 99.7% (active). The viability in assay [19] (at 0.0781 µM, OCI-P5x cells, with rucaparib 20 µM, 100% = cells with rucaparib alone) was 94.2% (active); in assay [19] (at 0.0781 µM, OCI-P5x cells, without rucaparib) it was 101% (inactive); in assay [19] (at 0.313 µM, OCI-C5x cells, with rucaparib 10 µM, 100% = cells with rucaparib alone), 101% (inactive); in assay [19] (at 0.313 µM, OCI-C5x cells, without rucaparib), 90.4% (active); in [19] (at 0.313 µM, OCI-P5x cells, with rucaparib 20 µM, 100% = cells with rucaparib alone), 98% (active); in [19] (at 0.313 µM, OCI-P5x cells, without rucaparib), 97% (active). For the same compound, the viability was 102% (inactive) in [19] (at 1.25 µM, OCI-C5x cells, with rucaparib 10 µM, 100% = cells with rucaparib alone); 83.3% (active) in assay [19] (at 1.25 µM, OCI-C5x cells, without rucaparib); 90.5% (active) in [19] (at 1.25 µM, OCI-P5x cells, with rucaparib 20 µM, 100% = cells with rucaparib alone); 90.1% (active) in assay [19] (at 1.25 µM, OCI-P5x cells, without rucaparib); 92.9% (active) in assay [19] (at 5 µM, OCI-C5x cells, with rucaparib 10 µM, 100% = cells with rucaparib alone); 84.3% (active) in assay [19] (at 5 µM, OCI-C5x cells, without rucaparib). In addition, the viability in [19] (at 5 µM, OCI-P5x cells, with rucaparib 20 µM, 100% = cells with rucaparib alone) is 80.3% (active); in [19] (at 5 µM, OCI-P5x cells, without rucaparib) it was 90% (active).
